Screening data from PubChem BioAssay.
Shown is part of a subset that was picked to be rich in hits.
nsP2pro primary: Primary qHTS for inhibitors of NSP2Pro chikungunya virus (CHIKV). Potency, µM (titrated, usually from 24.9 µM), usual class: inhibitors. AID 1964107, 2024. 1.1% of 31,000 active. FRET peptide cleavage, nsP2pro, fluorescence 1 h; also: nearly all actives have a fitted effect of over 60% in size
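Enzyme 150 nM, substrate 2.5 uM (both final); Tris-HCl 10 mM pH 8.0 + 0.01% Tween 20; cpd up to 25 uM, 7 pts; 15 min preinc., 1 h RT; fluorescence ex 525/em 598.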
CHIKV nsP2 cell: Secondary cell base assay for inhibitors of NSP2Pro Chikungunya virus (CHIKV). cell-based CHIKV nsP2 protease reporter assay. Potency, µM (doses to about 51.1 µM), hits mostly inhibitors. shares compounds with nsP2pro primary. AID 1964100, 2024. 10% of 450 active; also: nearly all actives have a fitted effect of over 70% in size
NSP2 full ctr: Selectivity profile for inhibitors of NSP2Pro chikungunya virus (CHIKV): Full length NSP2 enzyme counterscreen (CHIKV-NSP2). 39% of 410 active. AID 1964101, 2024. Potency, µM (titrated, usually from 50.7 µM), actives largely listed as inhibitors. Full-length CHIKV NSP2 protease enzymatic counterscreen. shares compounds with nsP2pro primary; also: nearly all actives have a fitted effect of over 65% in size
Furin counter: Selectivity profile for inhibitors of NSP2Pro chikungunya virus (CHIKV): Human furin counterscreen. Potency, µM (highest dose often 50.6 µM), actives largely listed as inhibitors. shares compounds with nsP2pro primary. 6% of 410 active. Recombinant human furin enzymatic counterscreen, fluorogenic substrate
Target sequence (P09958 whole entry, looked up): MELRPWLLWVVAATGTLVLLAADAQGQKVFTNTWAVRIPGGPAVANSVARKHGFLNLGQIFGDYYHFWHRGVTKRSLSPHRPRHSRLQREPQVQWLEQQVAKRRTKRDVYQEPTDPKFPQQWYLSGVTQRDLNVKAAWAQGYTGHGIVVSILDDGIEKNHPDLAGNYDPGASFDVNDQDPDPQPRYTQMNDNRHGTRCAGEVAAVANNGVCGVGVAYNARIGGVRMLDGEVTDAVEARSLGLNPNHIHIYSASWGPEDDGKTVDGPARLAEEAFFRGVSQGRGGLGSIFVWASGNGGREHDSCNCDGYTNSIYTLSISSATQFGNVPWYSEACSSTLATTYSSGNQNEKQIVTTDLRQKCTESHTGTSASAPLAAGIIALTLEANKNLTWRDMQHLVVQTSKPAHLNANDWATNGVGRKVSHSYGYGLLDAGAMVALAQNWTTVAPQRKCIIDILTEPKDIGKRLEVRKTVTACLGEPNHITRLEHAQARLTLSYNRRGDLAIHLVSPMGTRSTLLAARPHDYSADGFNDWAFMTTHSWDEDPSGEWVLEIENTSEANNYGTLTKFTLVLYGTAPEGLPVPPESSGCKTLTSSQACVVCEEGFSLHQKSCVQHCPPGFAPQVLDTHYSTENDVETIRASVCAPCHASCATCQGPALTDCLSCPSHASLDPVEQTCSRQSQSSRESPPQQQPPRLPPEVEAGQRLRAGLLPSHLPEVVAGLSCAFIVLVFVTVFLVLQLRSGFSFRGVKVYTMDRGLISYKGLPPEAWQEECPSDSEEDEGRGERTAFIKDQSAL
NS23 peptide cs: Selectivity profile for inhibitors of NSP2Pro chikungunya virus (CHIKV): Endogenous NS2/3 peptide Counterscreen; shares compounds with nsP2pro primary; Purified CHIKV nsP2 protease, endogenous NS2/3 peptide cleavage; Potency, µM (series often up to 51 µM), actives largely listed as inhibitors; 34% of 410 active; AID 1964103, 2024; also: nearly all actives have a fitted effect of over 55% in size
Papain cs: Selectivity profile for inhibitors of NSP2Pro chikungunya virus (CHIKV): Papain Counterscreen; Potency, µM (doses to about 51 µM), most hits filed as inhibitors; 5% of 410 active; shares compounds with nsP2pro primary; purified papain protease activity, enzymatic inhibition
nsP2pro confirm: Confirmatory qHTS for inhibitors of NSP2Pro chikungunya virus (CHIKV) | shares compounds with nsP2pro primary | CHIKV nsP2 protease enzymatic activity, qHTS | Potency, µM (top dose mostly 25.5 µM), most hits filed as inhibitors | 43% of 410 active | AID 1964105, 2024; also: nearly all actives have a fitted effect of over 75% in size
HCV NS3 counter: Selectivity profile for inhibitors of NSP2Pro chikungunya virus (CHIKV): NS34A-HCV Counterscreen; 20% of 410 active; HCV NS3/4A protease biochemical counterscreen; Potency, µM (top dose mostly 50.9 µM), actives largely listed as inhibitors; shares compounds with nsP2pro primary; AID 1964106, 2024; also: nearly all actives have a fitted effect of over 55% in size
A number is an active result. Calls follow the shape of the full dose curve.

`CC(=O)N1CCC(N2CCOC[C@H]2c2ncc(-c3ccncc3)[nH]2)CC1` gave nsP2pro primary inactive.
COc1cccc(-c2ccc(C(=O)NCCNC(=O)C3CCCC3)cc2)c1 was read as nsP2pro primary inactive.
For CNC[C@H](O)c1cccc(O)c1 the results were nsP2pro primary inactive.
Screening COc1ccc(-c2nc(S(=O)(=O)c3ccc(C)cc3)c(NCc3ccccc3)o2)cc1 returned nsP2pro primary 4.5µM, CHIKV nsP2 cell inconclusive, NSP2 full ctr inconclusive, Furin counter inactive, NS23 peptide cs inconclusive, Papain cs 13µM, nsP2pro confirm 8µM and HCV NS3 counter inactive.
`Cc1ccc(-c2cc3n(n2)CCCN(C(=O)CCN2C(=O)NC(C)(C)C2=O)C3)cc1C` gave nsP2pro primary inactive.
Screening COc1ccc(C(=O)N2CCC(C(=O)Nc3ccc(Cl)cc3)CC2)cc1 returned nsP2pro primary inactive.
`CC1(C)CCCC2(C)c3c4c(c(=O)oc(=O)c3=CCC12)=CCC1C(C)(C)CCCC41C` (stereo not given) gave nsP2pro primary inactive.
CCCS(=O)(=O)Nc1ccc2n(c1=O)C[C@H]1C[C@@H]2CN(Cc2cn(C)c3ccccc23)C1 was read as nsP2pro primary inactive.
`CCOC(=O)C1CCN(c2ccc(NCc3ccc(-c4ccc(C#N)cc4)o3)cc2)CC1` gave nsP2pro primary 4.5µM, CHIKV nsP2 cell 21µM, NSP2 full ctr inconclusive, Furin counter inactive, NS23 peptide cs inconclusive, Papain cs inactive, nsP2pro confirm inactive and HCV NS3 counter 3.7µM.
Cc1ccc(NC(=O)c2ccncc2NS(=O)(=O)c2ccc(C)cc2)cc1 was read as nsP2pro primary inactive.
`C=C(CCO[C@@H]1O[C@H](CO)[C@@H](O)[C@H](O)[C@H]1O)C(=O)O` gave nsP2pro primary inconclusive, CHIKV nsP2 cell inactive, NSP2 full ctr inactive, Furin counter inactive, NS23 peptide cs inactive, Papain cs inactive, nsP2pro confirm inactive and HCV NS3 counter inactive.
`CC1CCN(C(=O)C[C@@H]2c3nc(NC(=O)CC(C)(C)C)sc3C[C@@H]3[C@](C)(CO)[C@H](O)CC[C@]32C)CC1` gave nsP2pro primary inactive.
CC1CC(O)C2(C)C(C(=O)O)=CCCC2C1(C)CCc1ccoc1 (stereo not given) was read as nsP2pro primary inactive.
Screening CCn1ncc(N2CCCC(CC(=O)Nc3cc(OC)cc(OC)c3)C2)cc1=O (stereo not given) returned nsP2pro primary inactive.
N#Cc1ccc(-c2ccc(CNc3ccc(N4CCC(C#N)CC4)cc3)o2)cc1 was read as nsP2pro primary 10µM, CHIKV nsP2 cell inconclusive, NSP2 full ctr inconclusive, Furin counter inactive, NS23 peptide cs inconclusive, Papain cs inactive, nsP2pro confirm inconclusive and HCV NS3 counter 2.6µM.
Screening Cc1cccc(C(=O)Nc2ccc(N3CCC(N4CCCCC4)CC3)c(C(=O)O)c2)c1 returned nsP2pro primary 5.01µM, CHIKV nsP2 cell inactive, NSP2 full ctr 4.61µM, Furin counter inconclusive, NS23 peptide cs 14.6µM, Papain cs inactive, nsP2pro confirm 7.11µM and HCV NS3 counter 2.59µM.
`CS(=O)(=O)c1cccc(CNc2nc(Nc3ccc4c(c3)CCC(=O)N4)ncc2C(F)(F)F)c1` gave nsP2pro primary inactive.
O=C(Cn1nc(-c2ccc(C(F)(F)F)cc2)ccc1=O)NCCc1ccccc1 was read as nsP2pro primary inactive.
For Cn1nnnc1Sc1ncnc2scc(Br)c12 the results were nsP2pro primary inactive.
Cc1cnc(CCN)n1Cc1ccccc1 was read as nsP2pro primary inactive.
`O=C1NCCOCCCN(S(=O)(=O)c2ccccc2)[C@H]2CCCC[C@@H]12` gave nsP2pro primary inactive.
For Cc1cccc(-c2noc([C@@H]3Cc4nc[nH]c4CN3C(=O)NC3CCCCC3)n2)c1 the results were nsP2pro primary 0.631µM, CHIKV nsP2 cell inactive, NSP2 full ctr 5.3µM, Furin counter inactive, NS23 peptide cs 7.49µM, Papain cs inactive, nsP2pro confirm 2.06µM and HCV NS3 counter inactive.
O=C(CCc1nnc2n(Cc3ccc(Cl)cc3)c(=O)c3ccccc3n12)NCCC1=CCCCC1 was read as nsP2pro primary inactive.
For Cc1ccc(-c2ccc(N)nc2)c2cccnc12 the results were nsP2pro primary inactive.
For CNC(=O)c1cnn2c(C)cc(C)nc12 the results were nsP2pro primary inactive.
For COc1ccc(-c2ccc(CNc3ccc(N4CCN(C(=O)OC(C)(C)C)CC4)cc3)o2)cc1 the results were nsP2pro primary inactive.
Screening O=C(Nc1nc(-c2ccccc2)cs1)c1ccncc1NS(=O)(=O)c1ccc(F)c(F)c1 returned nsP2pro primary inactive.
Screening O=C(COc1ccccc1Cl)N1CCN(CCc2ccncc2)CC1 returned nsP2pro primary inactive.
For CCC1OC(=O)[C@H](C)C(=O)[C@H](C)[C@@H](OC2O[C@H](C)C[C@H](N(C)C)[C@H]2O)[C@](C)(OC)C[C@@H](C)C(=O)[C@@H](C)[C@@H]2N(CCCCn3cnc(-c4cccnc4)c3)C(=O)O[C@]12C (stereo not given in full) the results were nsP2pro primary inactive.
For Cc1ccc(CNC(=O)N(C)CC2CCOCC2)cc1 the results were nsP2pro primary inactive.
Screening CC1CCN(C(=O)CN2C(=O)NC3(CCCCC3)C2=O)CC1 returned nsP2pro primary inactive.
For Cc1c(NC(=O)N2CCOCC2)ccc2c1c1ccccc1n2C(C)C the results were nsP2pro primary inactive.
`Cc1ccc(NS(=O)(=O)c2ccc(Cl)cc2)cc1C` gave nsP2pro primary inactive.
`Cc1ccc(-n2c(C)cc(-c3nnc4n3CCCCC4)c2C)cc1` gave nsP2pro primary inconclusive, CHIKV nsP2 cell 21µM, NSP2 full ctr inconclusive, Furin counter inactive, NS23 peptide cs inconclusive, Papain cs inactive, nsP2pro confirm inconclusive and HCV NS3 counter inconclusive.
